This excerpt belongs to a sample that is enriched for hits.
DT40 TDP1 no CPT – qHTS for Inhibitors of human tyrosyl-DNA phosphodiesterase 1 (TDP1): qHTS in cells in absence of CPT; Potency, µM (titrated, usually from 46.2 µM), for the others: top-dose activity change, negative = growth inhibition, actives largely listed as inhibitors; AID 686978, 2013; DT40 Tdp1-/- hTDP1 cells, no CPT, ATP luminescence, 48 h; 15% of 420,000 active; also: potency is read from the fitted curve at half-maximal effect; nearly all actives have a fitted effect of over 55% in size
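Luminescent ATP content (CellTiter-Glo) served as the growth readout. Knockout chicken DT40 cells expressing human TDP1 were exposed to compounds without camptothecin for a minimum 48 hr at 37 °C.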
IL-1B inflam inh – blocks inflammasome-driven IL-1 beta release | activity change, % at 57.5 µM | 4.7% of 360,000 active | THP-1 LPS/ATP IL-1B secretion, AlphaLISA, 16 h; stronger effect = lower value | AID 743279; in the data active = activity change below about -50%; inconclusive = mostly about -30% to -49%
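THP-1 cells pretreated 1 hr with compounds (up to 57.5 uM final), then stimulated with LPS (250 ng/mL final) plus ATP (1.25 mM final); secreted IL-1B measured by AlphaLISA after 16 hr, decreased signal indicating inhibition.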
12-LOX inh – inhibitors of human 12S-lipoxygenase ALOX12; P18054; purified 12hLO, xylenol orange hydroperoxide absorbance; Potency, µM (series often up to 108 µM), for inactives: top-dose activity change, negative = inhibition, actives largely listed as inhibitors; 1.1% of 580,000 active; also: potency is read from the fitted curve at half-maximal effect
Target sequence (P18054 whole entry, looked up): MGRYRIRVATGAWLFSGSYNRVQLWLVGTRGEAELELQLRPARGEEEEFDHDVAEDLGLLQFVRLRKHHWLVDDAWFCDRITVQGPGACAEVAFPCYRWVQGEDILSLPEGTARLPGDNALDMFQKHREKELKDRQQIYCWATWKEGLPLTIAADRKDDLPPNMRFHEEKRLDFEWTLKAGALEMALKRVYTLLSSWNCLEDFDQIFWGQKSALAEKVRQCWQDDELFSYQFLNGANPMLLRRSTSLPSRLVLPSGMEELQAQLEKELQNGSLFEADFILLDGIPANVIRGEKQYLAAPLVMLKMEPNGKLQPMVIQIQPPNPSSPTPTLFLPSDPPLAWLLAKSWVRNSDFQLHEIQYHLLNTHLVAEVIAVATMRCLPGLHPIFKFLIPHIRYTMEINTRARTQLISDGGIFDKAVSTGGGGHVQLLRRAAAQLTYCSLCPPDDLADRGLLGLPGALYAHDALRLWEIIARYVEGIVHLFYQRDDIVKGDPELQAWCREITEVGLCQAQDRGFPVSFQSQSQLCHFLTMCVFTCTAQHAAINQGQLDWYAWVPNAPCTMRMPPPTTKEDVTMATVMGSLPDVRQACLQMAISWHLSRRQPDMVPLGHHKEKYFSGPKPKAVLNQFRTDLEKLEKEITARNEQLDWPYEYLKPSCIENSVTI
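Hydroperoxide product was detected by ferrous iron/xylenol orange as the 573 to 405 nm absorbance ratio. Arachidonic acid at 40 uM (final) was turned over for 30 min at room temperature by 150 nM human 12hLO, pH 7.0 Hepes buffer, after 15 min compound preincubation.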
HT1080-NT tox – kills 2HG-producing HT-1080-NT fibrosarcoma cells; HT-1080-NT fibrosarcoma viability, CellTiter-Glo ATP luminescence, 48 h; 1.6% of 360,000 active; Potency, µM (highest dose often 46.1 µM), without a hit: top-dose activity, negative = less viability, actives largely listed as cytotoxic;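 also: NT is the 2HG producing partner of a matched IDH1 knockdown line; potency is read from the fitted curve at half-maximal effect; 0% = DMSO-treated cells and -100% = media-only wells without cells; nearly all actives have a fitted effect of over 55% in size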
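A 48-hour cytotoxicity screen used HT-1080-NT cells plated 2 hours before compound delivery. ATP-based CellTiter-Glo luminescence measured viability, normalized to DMSO and no-cell controls.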
HT1080 IDH1KD tx – HT-1080 IDH1 knockdown cell toxicity (counter line). 2% of 360,000 active. HT-1080 IDH1 knockdown viability, ATP luminescence, 48 h. Potency, µM (series often up to 46.1 µM), without a hit: at the highest dose activity, negative = toxicity, hits mostly cytotoxic. AID 686971;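 also: potency is read from the fitted curve at half-maximal effect; 0% = DMSO wells and -100% = cell-free medium wells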
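Cytotoxicity counter-line: IDH1KD HT-1080, 48 h, CellTiter-Glo. Curves classed by r2, magnitude and activity.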
TDP1 cell CPT – DT40-hTDP1 cell growth loss with CPT; chicken DT40 Tdp1-/-;hTDP1 cells + 20 nM CPT, ATP luminescence, 48 h; Potency, µM (titrated, usually from 46.2 µM), without a hit: top-dose activity change, negative = growth inhibition, hits mostly inhibitors; 12% of 420,000 active; also: potency is read from the fitted curve at half-maximal effect; nearly all actives have a fitted effect of over 55% in size
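Chicken DT40 Tdp1-/- cells stably complemented with human TDP1 were seeded at 400 cells/well in medium containing 20 nM camptothecin, exposed to pin-transferred compounds, and grown at 37 °C for at least 48 hr. Viability was read as ATP luminescence.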
Numbers without * were called inactive; u = inconclusive; x = not tested or not shown; [ ] = dose if it differs, or a comment. Unless noted, calls follow the shape of the dose curve; as a rule, active = well fitted curve in the direction sought with a large enough effect; inconclusive = small, poorly fitted or top-dose-only effect, or another doubt; inactive = no such curve, though single readings can be large; an effect the other way counts as inactive or inconclusive. Unless noted, % is scaled to controls: 0 for no effect and ±100 for the full control effect.

SMILES | DT40 TDP1 no CPT | IL-1B inflam inh | 12-LOX inh | HT1080-NT tox | HT1080 IDH1KD tx | TDP1 cell CPT
Cc1ccc(NS(=O)(=O)c2ccc3c(c2)N(C)CCO3)cc1 | u | 64 | -22% | 3% | -9% | u
COc1ccc(NC(=O)CSc2ccc3ccccc3c2)cc1S(=O)(=O)N1CCCCC1 | 16µM* | -4 | -10% | -1% | -3% | 23µM*
COC(=O)COc1ccccc1C(=O)Nc1ccc(OC)cc1 | -3% | 39 | -13% | 12% | 23% | -1%
CCCN(CCC)C(=O)c1cc2c(=O)[nH]c3ccc(C)cc3c2s1 | 16µM* | u | -16% | -2% | 1% | u
O=c1c(-c2ccccc2)coc2cc(OCc3cccc4ccccc34)ccc12 | x | x | -1% | x | x | x
COC(=O)C1=CN(c2ccccc2OC)C(N)=C(C#N)C1c1cccc([N+](=O)[O-])c1 (stereo not drawn) | 1.3µM* | 55 | u | 2.3µM* | 1.8µM* | 0.82µM*
CCOC(=O)[C@]12CCC=C1N(Cc1ccc(Cl)cc1Cl)C(=O)[C@H](CC(=O)N1CCN(C(=O)c3ccco3)CC1)C2 | 16µM* | u | -9% | -13% | u | 16µM*
COc1ccc(C(=O)N[C@@H]2CCC[C@@H]2C(=O)N2CCN(c3cc(C)ccc3C)CC2)cc1 | x | x | 34% | x | x | x
C#CCN(C[C@@H]1[C@@H](OC(=O)NCc2ccco2)[C@@H](OC(=O)NCc2ccco2)Cn2c(=O)n(CCCCCC)c(=O)n21)S(=O)(=O)c1ccc(C)cc1 | 9.2µM* | -77* | u | -3% | -6% | 15µM*
CCOCCCn1c(=N)c(C(=O)NCc2ccccc2)cc2c(=O)n3ccccc3nc21 | u | x | 0% | x | x | -19%
COc1ccc(NS(=O)(=O)c2c(F)cc(F)c(Cl)c2F)cc1S(=O)(=O)N1CCCCC1 | -4% | -53* | -2% | -7% | -3% | 2%
COC(=O)C(Cc1ccccc1)NC(=O)c1ccc2c(c1)NC(=O)CS2 (stereo not drawn) | x | x | -64% | x | x | x
CC1CCCCC1NC(=O)C1(c2ccccc2)CCC1 (stereo not drawn) | x | x | 65% | x | x | x
CCOC(=O)c1c(C)[nH]c(C)c1S(=O)(=O)N1CCC(C(=O)N2CCN(c3cc(C)ccc3C)CC2)CC1 | 23µM* | x | -49% | x | x | 23µM*
Cc1ccc(C(=O)/C=C/NNC(=O)c2ccccc2O)cc1 | u | 90 | u | -24% | -26% | 16µM*
CC(=O)n1c2ccccc2c2nc3ccccc3nc21 | 7% | 44 | x | 13% | 10% | -5%
CCOc1ccc(CCNC(=O)c2cc3c(=O)oc4ccc(C)cc4c3s2)cc1OCC | u | x | u | x | x | 13µM*
Cc1ccc(NC(=O)Cn2c(=O)n(CCCCCC(=O)NCc3ccc(F)cc3)c(=O)c3sccc32)cc1C | 6.5µM* | x | -12% | x | x | u
COc1cccc(CC(=O)N2CC(c3nnc(-c4ccncc4)o3)C3(CCOCC3)C2)c1 (stereo not drawn) | x | x | 43% | x | x | x
Cc1ccccc1-n1cc(CN(C)C(=O)CN2C(=O)OC(C)(C)C2=O)cn1 | x | x | -4% | x | x | x
CC(C(=O)NC1CCN(c2cnn(CC3CC3)c(=O)c2)CC1)c1ccccc1 (stereo not drawn) | x | x | 40% | x | x | x
CC(=O)C1=C(O)C(=O)N(Cc2ccccc2)C1c1cccc([N+](=O)[O-])c1 (stereo not drawn) | 2% | 0 | u | 3% | 2% | -2%
Cc1ccc(-c2cc(C(=O)NCc3ccncc3)c3ccccc3n2)c(C)c1 | x | x | 25% | x | x | x
O=C(NCc1ccccc1)C1CCC(CNS(=O)(=O)c2ccc(Br)s2)CC1 (stereo not drawn) | -22% | x | -14% | x | x | -28%
COc1ccc(Cl)cc1NCCC(O)c1ccc(F)cc1 (stereo not drawn) | 9.2µM* | -1 | 0% | 2% | 0% | 18µM*
SMILES | DT40 TDP1 no CPT | IL-1B inflam inh | 12-LOX inh | HT1080-NT tox | HT1080 IDH1KD tx | TDP1 cell CPT
CCn1cnc2c1c(=O)n(CC(=O)N1CCN(C)CC1)c(=O)n2Cc1ccccc1 | x | x | 4% | x | x | x
CCOCCCNC(=O)/C(C#N)=C/c1cc(C)c(O)c(C)c1 | 23µM* | 14 | 2% | -12% | -16% | u
O=C(Nc1cccc(C(F)(F)F)c1)C1Cc2c(-c3ccco3)ccnc2O1 (stereo not drawn) | u | x | u | -14% | -25% | 16µM*
COc1ccc(S(=O)(=O)Nc2nc3ccccc3nc2NCc2ccccc2Cl)cc1 | x | x | 0% | x | x | x
Cc1cc(N2CCCCC2)n2ncc(-c3ccc(Cl)cc3)c2n1 | u | 6 | 0% | -7% | -18% | 13µM*
O=C1C(c2ccc(F)cc2)N(CCc2ccc(Cl)cc2)C(=O)CN1C1CCCCC1 (stereo not drawn) | 21µM* | x | u | x | x | 16µM*
CN(C1=C(NC(=O)c2ccc(Cl)cc2)C(=O)c2ccccc2C1=O)c1ccccc1 | 10µM* | -74* | 8% | -21% | -29% | 5.8µM*
O=C(Nc1cc(S(=O)(=O)N2CCCCC2)ccc1N1CCCCC1)C1CC1 | 16µM* | -3 | -12% | 26% | 1% | -93%
Cc1ccc(NC(=S)NNC(=S)Nc2ccc(C)cc2C)cc1 | 5.2µM* | -25 | 35µM* | -30% | -21% | 3.7µM*
C=CCn1c(SCC(=O)N2CCc3ccccc3C2)nc2sc(C)cc2c1=O | 26µM* | u | 1% | -23% | -28% | u
Cc1ccc2nc(/C(C#N)=C\c3cc(C)n(-c4cccc([N+](=O)[O-])c4)c3C)[nH]c2c1 | 9.2µM* | u | -15% | -3%[9.24 µM] | u | 8.2µM*
CCOc1ccc2nc(N3CCN(C(=O)CS(=O)(=O)c4ccc(F)cc4)CC3)sc2c1 | 16µM* | x | u | x | x | 15µM*
COCCn1c(SCC(=O)N2CCOCC2)nc2ccccc2c1=O | 0% | -9 | 3% | -2% | 6% | 5%
COc1cc(/C=C/C(=O)Nc2ccc(C)cc2)cc(OC)c1OC | 16µM* | 15 | -2% | -4% | -8% | u
O=C1NC(=NC2CCCCC2)C2(CCN(Cc3ccccc3)C2)N1c1cc(F)cc(F)c1 (stereo not drawn) | x | x | 0%[6.33 µM] | x | x | x
O=C(COc1ccccc1)NC1CCN(c2cc(C(F)(F)F)ncn2)CC1 | x | x | 12% | x | x | x
Cc1ccc(C(=O)NNC(=S)NC(=O)c2ccccc2)cc1 | 16µM* | 47 | 0% | u | u | 18µM*
Cc1ccc(NC(=O)c2nn(CC(C)C)c(=O)c3ccccc23)cc1S(=O)(=O)N1CCOCC1 | x | x | -7% | x | x | x
